# Screening results (PubChem BioAssay)
# This is a sample that favours compounds with a hit; in the whole collection about 1.2% have one here.
# HUVEC tox TNFa – cytotoxicity in TNFa-stimulated HUVEC, primary screen, cytotoxicity control for VCAM1 expression modulator project, imaging, Hoechst nuclei count; 93,000 tested, 0.17% active; HUVEC TNFalpha-stimulated, Hoechst cell count; cell count reduction, % at 2 µM;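 active = cell count reduction exceeding the screen mean by over 5 SD, scaled to untreated wells per plate, cut at about 78% in these data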;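 also: cells counted after 24 h of TNF alpha exposure following the 1 h pretreatment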
# VCAM1 TNFa inh – inhibitors of TNFa-induced VCAM1 expression, primary screen, imaging, HUVEC, TNFa stimulus, immunofluorescence. HUVEC TNFa-induced VCAM-1 immunofluorescence, high-content imaging. inhibition, % at 2 µM. 95,000 tested, 0.48% active. AID 802, 2007;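 active = inhibition above the batch mean plus 3 SD, with images confirmed as a hit by eye, cut at about 37% in these data; inconclusive = inhibition above that limit but hit not confirmed in images; inactive = inhibition not above that limit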
# cytoskel mod – modifiers of F-actin cytoskeleton organization, primary screen, imaging, HUVEC, phalloidin staining, high-content imaging; HUVEC TNFa F-actin phalloidin imaging; inhibition, % at 2 µM; 91,000 tested, 0.18% active; AID 836, 2007;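 active = inhibition above the batch mean plus 3 SD and confirmed as a hit by visual image inspection, cut at about 30% in these data, passing the limit was not always enough; inconclusive = above the inhibition threshold but rejected on visual inspection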
# E-sel TNF inh – E-selectin induction blockers in HUVEC – imaging, immunofluorescence, high content, primary screen; HUVEC TNFa-induced E-selectin immunofluorescence; inhibition, % at 2 µM; 120,000 tested, 0.71% active;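 active = inhibition above the batch mean plus 3 SD, and confirmed as a hit on visual image review, cut at about 43% in these data; inconclusive = passes the inhibition cutoff but fails visual image review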
# Hits are given with their value; 0 = inactive; ? = inconclusive; - = no result given.
SMILES,HUVEC tox TNFa,VCAM1 TNFa inh,cytoskel mod,E-sel TNF inh
COc1cc(C)c(CN2CCN(c3ccccc3)CC2)cc1C,0,0,-,-
CCNC(=O)NC(=O)C(C)OC(=O)c1c(C)nn(Cc2ccccc2Cl)c1Cl (stereo not given),-,-,-,0
CCc1ccc(-c2nn(Cc3ccccc3)cc2C=O)cc1,-,-,-,0
CC1CCC/C=C/C2CC(O)CC2C(O)/C=C/C(=O)O1 (stereo not given),87,94,0,98
O=C1C(=O)c2cccc3cccc1c23,-,-,-,0
O=C1C(=O)c2ccccc2-c2ccccc21,0,84,0,0
CC(=NCCCO)c1c(O)n(Cc2ccccc2)c(=O)[nH]c1=O,-,94,0,0
Cc1cccc(NP(C)(=O)c2nc3c(s2)CCCC3)c1 (stereo not given),-,-,-,0
CC(=O)Nc1ccc(OCCF)cc1,-,-,-,100
C=CCOC(=O)C1=C(C)OC(N)=C(C#N)C12C(=O)N(CN1CCOCC1)c1ccccc12 (stereo not given),91,88,0,-
c1ccc2c(NC3=NCCS3)cccc2c1,0,0,0,0
CCC(C)n1c(O)c(C=Nc2cccc(C(F)(F)F)c2)c(=O)[nH]c1=S (stereo not given),-,-,-,0
O=C(CCc1nc(-c2ccccc2F)no1)N1CCC2(CC1)OCCO2,0,0,0,-
COc1ccc(Oc2cc(NC(=O)c3nn(C)cc3[N+](=O)[O-])cc([N+](=O)[O-])c2)cc1,0,90,0,90
CSc1ccc(CNC2CN3CCC2CC3)cc1 (stereo not given),86,93,0,0
COC(=O)C1CN(C#N)N(c2ccc(Cl)cc2)C12c1ccccc1-c1ccccc12 (stereo not given),-,-,?,63
CN1/C(=C\C=C\C2=[N+](C)c3ccc4ccccc4c3C2(C)C)C(C)(C)c2ccccc21,0,84,0,0
O=C(c1cc2ccccn2n1)N1CCC2(CC1)OCCO2,0,0,0,-
CCN(CC)CCOC(=O)c1ccc(N=Cc2c(O)[nH]c(=O)[nH]c2=O)cc1,0,0,0,51
Cn1c(O)c(C(=N)COc2cccc(Cl)c2)c(=O)n(C)c1=O,0,0,0,65
O=C(c1ccc2c(c1)ncn2C1CCCCC1)N1CCC2(CC1)OCCO2,80,92,0,-
CN(C)C(=O)Oc1c(Cl)cc(Cl)c2cccnc12,-,-,-,74
CN1/C(=C\C=Nc2ccccc2)C(C)(C)c2ccccc21,0,0,0,0
CCOC(=O)C1=C(C)OC(N)=C(C#N)C12C(=O)N(C)c1ccccc12 (stereo not given),0,0,0,0
C[C@H]1CCC[C@@H](O)CCC/C=C/c2cc(O)cc(O)c2C(=O)O1,0,0,0,0
Cc1cccc(C)c1NC1=NCCCCS1,0,0,0,0
